We go through 14 molecules from PubChem BioAssay (NCI).

Test systems include NCI-H23 lung; NCI-H226 lung; NCI-H322M lung; HOP-62 NSCLC; NCI-H460 lung; HOP-92 NSCLC; NCI-H522 lung; A549/ATCC NSCLC; 786-0 renal; COLO 205 colon.
Holding throughout (experiment): NCI-60 one-dose screen, 48 h (100 = growth as untreated, 0 = no growth, -100 = all killed)
Holding throughout (settings): 10 µM unless noted

About 83,000 compounds went through this panel and 20% of them were active in at least one assay; those are over-represented in the sample as a whole.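 In brief: 96-well plates, 48 h treatment, single concentration, percent growth endpoint.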 Unmarked numbers belong to inactive results. The source made the active and inactive calls. How the source made its calls: active means growth percent below 10; inactive means the rest.

For `CCCCCCCCCCCCCCCCCCOc1ccccc1CCCOP(=O)(O)OCC[N+](C)(C)C`, the growth was 93.5% in the assay with NCI-H23 lung; 92.3% in the assay with NCI-H226 lung; 113% with NCI-H322M lung; 59.3% in the assay with HOP-62 NSCLC; 14.1% in the assay on NCI-H460 lung; 33.4% in the assay on HOP-92 NSCLC. The growth is 67.9% in the assay on NCI-H522 lung, 54.8% in the assay with A549/ATCC NSCLC, 85.1% with 786-0 renal and 31.6% in the assay with COLO 205 colon.
`COc1cc(C(=O)c2cc(C)c3[nH]c4ccc(C)cc4c3c2C)cc(OC)c1OC`: the growth in the assay with NCI-H23 lung is 16.7%; in the assay with NCI-H226 lung, 54.4%; in the assay on NCI-H322M lung it was 39.9%; with HOP-62 NSCLC, 38.9%; in the assay on NCI-H460 lung, 6.57% (active); in the assay on HOP-92 NSCLC, 29.2%. Besides, the growth in the assay with NCI-H522 lung was 19.8%; in the assay on A549/ATCC NSCLC, 20.9%; in the assay with 786-0 renal, 19.4%; with COLO 205 colon, -19.2% (active).
As to `COc1cc(C(=O)c2cc(C)c3[nH]c4ccc(O)cc4c3c2C)cc(OC)c1OC`, the growth with NCI-H23 lung is 31.4%; in the assay with NCI-H226 lung, 53%; with NCI-H322M lung, 33.7%; in the assay with HOP-62 NSCLC, 40.1%; in the assay on NCI-H460 lung, 8.93% (active); in the assay with HOP-92 NSCLC, 32.2%. Further, the growth is 33.7% in the assay with NCI-H522 lung, 22.7% in the assay on A549/ATCC NSCLC, 13.8% in the assay with 786-0 renal and 7.01% (active) with COLO 205 colon.
`O=[N+]([O-])c1ccc(Oc2nc(Nc3ccc(O[C@H]4CO[C@H]5[C@@H]4OC[C@@H]5O)c(Cl)c3)ncc2F)c(Cl)c1`: the growth in the assay with NCI-H23 lung was 25.7%; in the assay with NCI-H226 lung it was 19.5%; with NCI-H322M lung, 29.9%; in the assay with HOP-62 NSCLC it was 23.2%; in the assay with NCI-H460 lung it was 22.7%; in the assay on HOP-92 NSCLC, -7.77% (active). For the same molecule, the growth is 8.06% (active) with NCI-H522 lung, 40% in the assay on A549/ATCC NSCLC, 21.4% with 786-0 renal and 33.3% in the assay with COLO 205 colon.
As to `COc1ccc(C2=Nn3c(nnc3-c3cc(Cl)cc(Cl)c3Cl)SC2)cc1`, the growth was 3.14% (active) with NCI-H23 lung; 64.8% with NCI-H226 lung; 36.4% in the assay on NCI-H322M lung; -2.41% (active) with HOP-62 NSCLC; -18.9% (active) in the assay with NCI-H460 lung; 22.3% with HOP-92 NSCLC. In addition, the growth in the assay on NCI-H522 lung is -17.8% (active); in the assay with A549/ATCC NSCLC it was 21.9%; in the assay on 786-0 renal, 6.36% (active); with COLO 205 colon it was -34.4% (active).
With `OC(c1ccccc1)C(NC(Cc1ccccc1)c1ccccc1)c1ccccc1` (stereo not given), the growth was 81.8% in the assay with NCI-H23 lung; 82.1% with NCI-H226 lung; 93.2% in the assay on NCI-H322M lung; 88% with HOP-62 NSCLC; 91.7% with NCI-H460 lung; 65.3% in the assay on HOP-92 NSCLC. Further, the growth in the assay with NCI-H522 lung was 67.1%; in the assay with A549/ATCC NSCLC, 73.3%; in the assay on 786-0 renal it was 81.4%; with COLO 205 colon it was 101%.
In the case of `O=C1c2cccc3cccc(c23)C(=O)N1Nc1nc(N2CCOCC2)nc(N2CCN(c3ccccc3)CC2)n1`, the growth is 64% in the assay with NCI-H23 lung; 57.5% in the assay on NCI-H226 lung; 65.5% in the assay with NCI-H322M lung; 46.3% with HOP-62 NSCLC; 28.8% with NCI-H460 lung; 7.52% (active) in the assay on HOP-92 NSCLC. The growth is 29.9% in the assay with NCI-H522 lung, 53.1% with A549/ATCC NSCLC, 65.6% in the assay with 786-0 renal and 3.51% (active) in the assay on COLO 205 colon.
Consider `S=C(c1cccs1)N1CCN(c2cccc(Cl)c2)CC1`, for which the growth with NCI-H23 lung is 99.2%; in the assay on NCI-H226 lung, 92.7%; in the assay with NCI-H322M lung, 122%; in the assay with HOP-62 NSCLC, 102%; in the assay with NCI-H460 lung, 105%; in the assay with HOP-92 NSCLC, 81.7%. In addition, the growth is 81.1% with NCI-H522 lung, 87.6% in the assay with A549/ATCC NSCLC, 85.4% with 786-0 renal and 107% in the assay with COLO 205 colon.
With `COc1cccc(OC)c1C(=O)N[C@@H]1C(=O)N2[C@@H]1SC(C)(C)[C@@H]2C(=O)O`, the growth with NCI-H23 lung is 103%; with NCI-H226 lung, 107%; with NCI-H322M lung it was 95.6%; in the assay with HOP-62 NSCLC it was 103%; in the assay with NCI-H460 lung it was 112%; in the assay with HOP-92 NSCLC, 44.9%. In addition, the growth in the assay with NCI-H522 lung was 88.7%; in the assay with A549/ATCC NSCLC, 105%; in the assay on 786-0 renal, 95.6%; in the assay on COLO 205 colon it was 107%.
Consider `C=C1C(=O)O[C@H]2[C@H]1CC/C(COC(=O)CSCC(=O)OC/C1=C/CC[C@@]3(C)O[C@H]3[C@H]3OC(=O)C(=C)[C@@H]3CC1)=C\CC[C@@]1(C)O[C@@H]21`, for which the growth is 58.1% with NCI-H23 lung; 91.6% with NCI-H226 lung; 90.7% in the assay with NCI-H322M lung; 92.7% with HOP-62 NSCLC; 73.9% with NCI-H460 lung; -16.9% (active) with HOP-92 NSCLC. Further, the growth is -69.7% (active) with NCI-H522 lung, 72.8% with A549/ATCC NSCLC, 7.49% (active) in the assay on 786-0 renal and -54.9% (active) in the assay on COLO 205 colon.
Consider `O=c1c2cc(C(F)(F)F)ccc2sc2c(NCCCNCCO)nc3ccccc3c12`, for which the growth in the assay with NCI-H23 lung was 45%; in the assay on NCI-H226 lung, 75.7%; with NCI-H322M lung it was 58.5%; with HOP-62 NSCLC it was 40.7%; in the assay on NCI-H460 lung it was -82.3% (active); in the assay with HOP-92 NSCLC, 27.9%. Also, the growth was -22.2% (active) in the assay on NCI-H522 lung, -29.6% (active) in the assay on A549/ATCC NSCLC, 43% in the assay on 786-0 renal and -53.2% (active) with COLO 205 colon.
As for `Cc1cc(=O)oc2cc(OC(=O)CN3CCN(C)CC3)ccc12`, the growth with NCI-H23 lung was 97.4%; in the assay on NCI-H226 lung, 100%; in the assay on NCI-H322M lung it was 105%; with HOP-62 NSCLC it was 99.3%; with NCI-H460 lung, 102%; in the assay on HOP-92 NSCLC, 88.5%. Besides, the growth with NCI-H522 lung was 92.4%; in the assay with A549/ATCC NSCLC it was 102%; with 786-0 renal, 105%; in the assay with COLO 205 colon, 110%.
For `COc1ccc(-c2csc(NC(=O)N3CCN(c4cc5c(cc4F)c(=O)c(C(=O)O)cn5C4CC4)CC3)n2)cc1`, the growth was -2.88% (active) with NCI-H23 lung; 18.8% in the assay with NCI-H226 lung; 7.07% (active) in the assay on NCI-H322M lung; 20% in the assay with HOP-62 NSCLC; 4.13% (active) with NCI-H460 lung; -25.6% (active) with HOP-92 NSCLC. Besides, the growth was -13.9% (active) in the assay with NCI-H522 lung, 3.2% (active) in the assay on A549/ATCC NSCLC, 20.7% with 786-0 renal and 9.52% (active) with COLO 205 colon.
In the case of `c1ccc2cc(C[n+]3ccn(CCCCCCn4cc[n+](Cc5ccc6ccccc6c5)c4)c3)ccc2c1`, the growth in the assay with NCI-H23 lung was 30.5%; in the assay on NCI-H226 lung, 69.6%; in the assay with NCI-H322M lung, 76.2%; in the assay with HOP-62 NSCLC, 55.8%; in the assay on NCI-H460 lung, 24.6%; with HOP-92 NSCLC, 59.9%. The growth in the assay with NCI-H522 lung was 33.1%; with A549/ATCC NSCLC it was 38.6%; in the assay on 786-0 renal, 83.6%; in the assay on COLO 205 colon it was 27.9%.
